Data as given in PubChem BioAssay (NCI).
The panel holds about 83,000 compounds, 20% with a hit somewhere; the sample as a whole holds those more often.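 96-well plates, one dose, 48 hours. Percent growth reported; active if below 10.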 Calls of active or inactive are those of the source.

How the values were obtained:
Assay in all cases: NCI-60 one-dose screen, 48 h (100 = growth as untreated, 0 = no growth, -100 = all killed)
Details in all cases: 10 µM
[1] = system: HT29 colon
[2] = system: SNB-75 CNS
[3] = system: SNB-19 CNS
[4] = system: U251 CNS
[5] = system: PC-3 prostate
[6] = system: SK-MEL-5 melanoma
[7] = system: UACC-62 melanoma
[8] = system: LOX IMVI melanoma
[9] = system: SK-MEL-28 melanoma
[10] = system: SK-MEL-2 melanoma
[11] = system: SN12C renal
[12] = system: UO-31 renal
[13] = system: TK-10 renal
[14] = system: ACHN renal
[15] = system: CAKI-1 renal
[16] = system: A498 renal
[17] = system: CCRF-CEM leukemia
[18] = system: MOLT-4 leukemia
[19] = system: SR leukemia

Measured: growth

ClC(Cl)(Cl)c1nc2nccnc2[nH]1
inactive: [1] 102% | [2] 83.4% | [3] 102% | [4] 104% | [5] 102% | [6] 113% | [7] 107% | [8] 102% | [9] 110% | [10] 109% | [11] 98% | [12] 80.4% | [13] 119% | [14] 103% | [15] 87.2% | [16] 107% | [17] 96.7% | [18] 104% | [19] 102%

CC(=O)C1CCC2C3CC(F)C4=CC(=O)CCC4(C)C3C(O)CC12C (stereo not given)
inactive: [1] 101% | [2] 103% | [3] 109% | [4] 104% | [5] 90.6% | [6] 102% | [7] 103% | [8] 101% | [9] 112% | [10] 137% | [11] 92% | [12] 75.8% | [13] 122% | [14] 99.7% | [15] 96.1% | [16] 116% | [17] 93.6% | [18] 85.8% | [19] 92.9%

Cn1c([N+](=O)[O-])cnc1/C=C1\Oc2ccc(Cl)cc2C1=O
active: [1] -10.1% | [3] -10.5% | [4] -18.2% | [5] -17.9% | [6] -92.7% | [7] -74.2% | [8] -57.5% | [9] -22.1% | [10] -42.2% | [11] -10.9% | [12] -31.9% | [13] -23% | [14] -2.7% | [15] -22.9% | [17] -11.8% | [18] -1.82%
inactive: [2] 15.7% | [16] 12.3% | [19] 11.6%

COc1ccc2nc3ccccc3c(NCCNCC(C)O)c2c1 (stereo not given)
inactive: [2] 28.1% | [6] 10.3% | [12] 17.9% | [15] 42.5%
active: [1] 1.38% | [3] 0.0735% | [4] 1.29% | [5] 4.7% | [7] -59.9% | [8] -47.1% | [9] 8.18% | [10] -21.8% | [11] -4.73% | [13] 8.4% | [14] -3.07% | [16] -48.5% | [17] 5.94% | [18] 6.77% | [19] 4.1%

O=C(c1cccs1)c1ccccc1Cc1ccccc1
inactive: [1] 96.6% | [2] 94.4% | [3] 90.4% | [4] 92.5% | [5] 87.7% | [6] 97.9% | [7] 90.1% | [8] 103% | [9] 101% | [10] 96.1% | [11] 96.4% | [12] 80.3% | [13] 94.5% | [14] 100% | [15] 89.6% | [16] 58.4% | [17] 93.7% | [18] 92.5% | [19] 93.1%

COc1cc2cc3c(nc2cc1OC)CCN3Cc1ccc(NC(=O)Nc2ccc(F)cc2F)cc1
inactive: [1] 103% | [2] 86.4% | [3] 76.8% | [4] 91.8% | [5] 68.8% | [6] 86.1% | [7] 69% | [8] 88.6% | [9] 95.7% | [10] 88.2% | [11] 79.9% | [12] 68.9% | [13] 94.6% | [14] 85.2% | [15] 62.3% | [16] 49.4% | [17] 71.7% | [18] 58.9% | [19] 62.1%

CCCC(F)C(=O)O (stereo not given)
inactive: [1] 97.5% | [2] 99.2% | [3] 102% | [4] 95.9% | [5] 90.5% | [6] 105% | [7] 100% | [8] 100% | [9] 111% | [10] 107% | [11] 100% | [12] 77.7% | [13] 98% | [14] 106% | [15] 86.2% | [16] 98.5% | [17] 94.5% | [18] 93% | [19] 91.2%

Nc1c(C(=O)Nc2cccc3ccccc23)sc2nc3c(cc12)C(=O)CCC3
active: [1] 8.98% | [16] -17.6% | [17] 7.9% | [19] 4.39%
inactive: [2] 20.7% | [3] 55.3% | [4] 15.2% | [5] 22.6% | [6] 12.2% | [7] 43.2% | [8] 29.7% | [9] 42.8% | [10] 35.5% | [11] 30.8% | [12] 53% | [13] 74.7% | [14] 34.5% | [15] 23.2% | [18] 11.1%

O=C(Nc1ccc(Cl)cc1)N1NC(c2ccc(Cl)cc2)C=C1c1ccccc1 (stereo not given)
inactive: [1] 103% | [2] 72.1% | [3] 109% | [4] 97.1% | [5] 107% | [6] 94.6% | [7] 105% | [8] 104% | [9] 109% | [10] 107% | [11] 108% | [12] 85.8% | [13] 103% | [14] 116% | [15] 103% | [16] 103% | [17] 58.3% | [18] 83.7% | [19] 81.4%

COc1ccc(-c2nc(-c3nc4ccc(Cl)cc4[nH]3)c3ccccn23)cc1
active: [2] -89.4% | [4] 7.5% | [12] -24.8% | [13] -12.1% | [14] 0.296% | [15] -13% | [16] -3.43%
inactive: [1] 34.7% | [3] 20.3% | [5] 55.9% | [6] 50.7% | [7] 82.5% | [8] 30.4% | [9] 12% | [10] 41% | [11] 52.7% | [17] 82.7% | [18] 74.4% | [19] 40.3%

COc1cc(Cl)cc(-c2nn(-c3cccc(NC(=O)Nc4cc(C(F)(F)F)cc(C(F)(F)F)c4)c3)cc2-c2ccncc2)c1
active: [1] 3.93% | [4] -58% | [5] -6.27% | [6] -79.4% | [7] -21.2% | [8] -24% | [9] 6.55% | [10] -38.1% | [11] 9.32% | [12] -0.18% | [15] 8.99% | [16] -21.6% | [17] -22% | [18] -24.6% | [19] -37.9%
inactive: [2] 11.3% | [3] 26.1% | [13] 30.3% | [14] 10.3%

c1ccc(CNc2ncnc3scc(-c4cccs4)c23)nc1
inactive: [1] 91.2% | [2] 64.6% | [3] 67.2% | [4] 75.7% | [5] 58.6% | [6] 14.8% | [7] 56% | [8] 74.2% | [9] 96.7% | [10] 72.2% | [11] 63% | [12] 47.7% | [13] 126% | [14] 54.7% | [15] 58% | [16] 27.6% | [17] 63.7% | [18] 50.5% | [19] 61.5%

C#Cc1ccc(-n2c(/C=C/c3ccc(Cl)c(F)c3)nc3ncccc3c2=O)cc1
active: [1] -53.5% | [2] -64.7% | [4] -53.9% | [5] 2.16% | [6] -97.5% | [7] -55.9% | [8] -57% | [9] -8.26% | [10] -60.2% | [11] -4.94% | [12] -82.5% | [13] -44.6% | [14] 0.478% | [15] -14.2% | [16] -39% | [17] 1.54% | [18] -18.6% | [19] -25.2%
inactive: [3] 22%

CSCCCNC(=O)c1ccc2c(c1)/C(=C/c1[nH]c(C)cc1C)C(=O)N2
inactive: [1] 31.2% | [3] 60.7% | [4] 43.6% | [5] 11.4% | [6] 30.5% | [7] 15.6% | [8] 32.5% | [9] 17.6% | [11] 22% | [13] 29.4% | [17] 52.2% | [18] 29.1% | [19] 10.7%
active: [2] -1.79% | [10] -27.6% | [12] 9.33% | [14] 0.349% | [15] 9.54% | [16] -25.9%

O=C1/C(=C\c2ccccc2)CN(C(=O)c2ccccc2F)C/C1=C\c1ccccc1
active: [1] -46.7% | [4] -36% | [5] 8.54% | [6] -48.6% | [7] -17.4% | [8] -86% | [9] -56.7% | [11] 6.12% | [14] -3.34% | [17] -7.33% | [18] -4.02% | [19] -35.1%
inactive: [2] 53.5% | [3] 51% | [10] 54.8% | [12] 12.4% | [13] 53.8% | [15] 30.4% | [16] 45%
